# Data reported in the supplement of paper PMC10849652.
# Targets with a hit are over-represented here; the source holds about 7,900 in all. About 0.6% of all pairs of compound and target were hits. A number with no mark means an inactive call.
# Experiments:
# Experiment in all cases: log2 fold change, soluble protein after heating vs DMSO (PISA); higher = thermal stabilisation; K562 cells, 10 uM, 30 min; active = over 0.2 and 3.5 SD of the protein, either way, in both replicates (recomputed)
# [1] = compound: COC1=CC=C(C=C1)CN2C=CC3=C2C=C(C=C3)C(=O)NO
# Outline: (§1)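 Soluble protein was defined as the supernatant after 21,000xg for 90 min. It came from K562 cells at 2×10^6 cells/mL given 10 μM compound for 30 min, heated in aliquots for 3 min across 48°C-58°C, pooled, and extracted in PBS with 0.5% NP-40 at 4°C, and was quantified by TMTpro 16plex LC-MS/MS with equalised channel sums. Thermal stability against control samples, from duplicates, is reported as log2 fold change.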
# [2] = compound: CON(C)C(=O)N1N=C(c2cc(F)ccc2F)S[C@@]1(CCCN)c1ccccc1 [filanesib]
# Outline: as §1
# [3] = compound: CO[C@H]1C[C@@H]2CC[C@@H](C)[C@@](O)(O2)C(=O)C(=O)N2CCCC[C@H]2C(=O)O[C@H]([C@H](C)C[C@@H]2CC[C@H](n3cnnn3)[C@H](OC)C2)CC(=O)[C@H](C)/C=C(\C)[C@@H](O)[C@@H](OC)C(=O)[C@H](C)C[C@H](C)/C=C/C=C/C=C/1C [zotarolimus]
# Outline: as §1
# [4] = compound: COc1cc(C(=O)O)ccc1NC(=O)[C@@H]1N[C@@H](CC(C)(C)C)[C@](C#N)(c2ccc(Cl)cc2F)[C@H]1c1cccc(Cl)c1F [idasanutlin]
# Outline: as §1
# [5] = compound: COc1cc(Nc2ncc3c(n2)-c2ccc(Cl)cc2C(c2c(F)cccc2OC)=NC3)ccc1C(=O)O [alisertib]
# Outline: as §1
# [6] = compound: COc1cc2nc(-c3cc(F)ccc3O)nc(N[C@@H]3CNC[C@H]3C(C)(C)O)c2cc1OC
# Outline: as §1
# [7] = compound: COc1cc2ncnc(Nc3ccc(F)c(Cl)c3)c2cc1OCCCN1CCOCC1 [gefitinib]
# Outline: as §1
# [8] = compound: COc1cccc2cc(-c3nc([C@H]4CC[C@H](C(=O)O)CC4)n4ncnc(N)c34)[nH]c12
# Outline: as §1
# [9] = compound: CS(=O)(=O)CCNCc1ccc(-c2ccc3ncnc(Nc4ccc(OCc5cccc(F)c5)c(Cl)c4)c3c2)o1 [lapatinib]
# Outline: as §1
# [10] = compound: CS(=O)(=O)N1CCN(Cc2cc3nc(-c4cccc5[nH]ncc45)nc(N4CCOCC4)c3s2)CC1 [pictilisib]
# Outline: as §1
# UniProt P46108, sequence (P46108 whole entry, looked up): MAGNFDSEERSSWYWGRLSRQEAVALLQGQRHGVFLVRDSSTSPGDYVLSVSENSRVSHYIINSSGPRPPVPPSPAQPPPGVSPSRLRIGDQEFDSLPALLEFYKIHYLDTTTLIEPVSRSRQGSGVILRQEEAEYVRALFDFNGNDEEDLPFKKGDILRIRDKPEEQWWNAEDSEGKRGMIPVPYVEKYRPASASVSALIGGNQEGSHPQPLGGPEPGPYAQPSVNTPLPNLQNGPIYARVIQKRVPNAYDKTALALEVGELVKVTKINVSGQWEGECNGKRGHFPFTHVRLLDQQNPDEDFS
# UniProt P86791, sequence (P86791 whole entry, looked up): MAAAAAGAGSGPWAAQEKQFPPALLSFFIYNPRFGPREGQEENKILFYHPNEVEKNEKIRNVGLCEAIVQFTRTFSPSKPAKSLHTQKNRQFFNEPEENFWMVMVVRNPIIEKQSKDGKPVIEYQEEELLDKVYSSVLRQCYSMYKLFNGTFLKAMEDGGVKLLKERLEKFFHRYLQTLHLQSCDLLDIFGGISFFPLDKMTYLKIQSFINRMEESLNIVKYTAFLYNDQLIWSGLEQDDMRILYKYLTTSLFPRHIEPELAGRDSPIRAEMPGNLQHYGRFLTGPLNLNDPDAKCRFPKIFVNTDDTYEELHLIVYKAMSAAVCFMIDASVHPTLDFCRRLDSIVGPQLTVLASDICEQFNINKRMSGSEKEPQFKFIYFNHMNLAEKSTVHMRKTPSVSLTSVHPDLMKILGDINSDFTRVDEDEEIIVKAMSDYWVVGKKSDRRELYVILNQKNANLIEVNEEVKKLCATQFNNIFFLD
# UniProt Q5RI15, sequence (Q5RI15 whole entry, looked up): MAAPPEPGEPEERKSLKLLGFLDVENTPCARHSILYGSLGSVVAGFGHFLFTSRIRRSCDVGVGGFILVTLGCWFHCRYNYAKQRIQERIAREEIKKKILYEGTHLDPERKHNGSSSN
# UniProt Q9Y5S2, sequence (Q9Y5S2 whole entry, looked up): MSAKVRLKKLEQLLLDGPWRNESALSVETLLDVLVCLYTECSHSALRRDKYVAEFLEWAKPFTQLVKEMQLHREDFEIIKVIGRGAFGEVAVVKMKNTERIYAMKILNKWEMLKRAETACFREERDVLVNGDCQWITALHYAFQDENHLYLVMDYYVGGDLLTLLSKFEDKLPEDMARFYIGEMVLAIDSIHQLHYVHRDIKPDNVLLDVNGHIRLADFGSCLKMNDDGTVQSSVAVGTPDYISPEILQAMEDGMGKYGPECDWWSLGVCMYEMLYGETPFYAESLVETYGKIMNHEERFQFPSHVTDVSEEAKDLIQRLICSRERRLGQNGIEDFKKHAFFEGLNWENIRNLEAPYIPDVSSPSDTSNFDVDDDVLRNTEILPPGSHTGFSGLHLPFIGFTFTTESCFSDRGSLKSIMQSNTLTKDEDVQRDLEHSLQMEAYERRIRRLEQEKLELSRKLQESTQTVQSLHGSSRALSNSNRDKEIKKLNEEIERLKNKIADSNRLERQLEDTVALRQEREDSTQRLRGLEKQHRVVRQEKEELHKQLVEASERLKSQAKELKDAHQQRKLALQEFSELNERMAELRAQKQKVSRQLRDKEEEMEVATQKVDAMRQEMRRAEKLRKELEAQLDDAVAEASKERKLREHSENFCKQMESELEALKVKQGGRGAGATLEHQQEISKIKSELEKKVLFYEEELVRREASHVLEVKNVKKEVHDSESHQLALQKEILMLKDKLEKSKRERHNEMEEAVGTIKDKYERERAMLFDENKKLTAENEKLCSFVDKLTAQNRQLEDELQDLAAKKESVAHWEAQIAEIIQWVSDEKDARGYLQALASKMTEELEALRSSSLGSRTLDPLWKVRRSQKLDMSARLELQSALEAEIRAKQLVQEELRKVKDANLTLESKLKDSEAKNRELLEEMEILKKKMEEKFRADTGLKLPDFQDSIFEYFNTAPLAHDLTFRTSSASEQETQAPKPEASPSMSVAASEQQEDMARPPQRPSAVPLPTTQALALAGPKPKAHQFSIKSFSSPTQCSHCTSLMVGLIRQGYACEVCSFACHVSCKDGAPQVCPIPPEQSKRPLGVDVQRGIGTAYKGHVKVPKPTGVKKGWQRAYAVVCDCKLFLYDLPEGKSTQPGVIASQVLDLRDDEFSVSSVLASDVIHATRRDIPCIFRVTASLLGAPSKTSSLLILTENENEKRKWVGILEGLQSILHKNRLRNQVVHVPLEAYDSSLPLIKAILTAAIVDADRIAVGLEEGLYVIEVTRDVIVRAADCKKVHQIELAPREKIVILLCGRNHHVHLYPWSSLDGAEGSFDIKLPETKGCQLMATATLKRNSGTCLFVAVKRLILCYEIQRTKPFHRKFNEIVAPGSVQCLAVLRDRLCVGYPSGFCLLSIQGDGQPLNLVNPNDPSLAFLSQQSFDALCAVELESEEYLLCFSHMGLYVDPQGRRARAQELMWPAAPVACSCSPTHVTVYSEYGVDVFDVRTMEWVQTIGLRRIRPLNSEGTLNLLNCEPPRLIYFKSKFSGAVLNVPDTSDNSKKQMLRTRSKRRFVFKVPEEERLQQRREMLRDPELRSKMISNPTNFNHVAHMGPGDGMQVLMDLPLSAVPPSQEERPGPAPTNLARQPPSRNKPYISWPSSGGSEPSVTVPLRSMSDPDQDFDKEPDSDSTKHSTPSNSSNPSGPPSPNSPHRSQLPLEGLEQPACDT
# UniProt Q9NYV4, sequence (Q9NYV4 whole entry, looked up): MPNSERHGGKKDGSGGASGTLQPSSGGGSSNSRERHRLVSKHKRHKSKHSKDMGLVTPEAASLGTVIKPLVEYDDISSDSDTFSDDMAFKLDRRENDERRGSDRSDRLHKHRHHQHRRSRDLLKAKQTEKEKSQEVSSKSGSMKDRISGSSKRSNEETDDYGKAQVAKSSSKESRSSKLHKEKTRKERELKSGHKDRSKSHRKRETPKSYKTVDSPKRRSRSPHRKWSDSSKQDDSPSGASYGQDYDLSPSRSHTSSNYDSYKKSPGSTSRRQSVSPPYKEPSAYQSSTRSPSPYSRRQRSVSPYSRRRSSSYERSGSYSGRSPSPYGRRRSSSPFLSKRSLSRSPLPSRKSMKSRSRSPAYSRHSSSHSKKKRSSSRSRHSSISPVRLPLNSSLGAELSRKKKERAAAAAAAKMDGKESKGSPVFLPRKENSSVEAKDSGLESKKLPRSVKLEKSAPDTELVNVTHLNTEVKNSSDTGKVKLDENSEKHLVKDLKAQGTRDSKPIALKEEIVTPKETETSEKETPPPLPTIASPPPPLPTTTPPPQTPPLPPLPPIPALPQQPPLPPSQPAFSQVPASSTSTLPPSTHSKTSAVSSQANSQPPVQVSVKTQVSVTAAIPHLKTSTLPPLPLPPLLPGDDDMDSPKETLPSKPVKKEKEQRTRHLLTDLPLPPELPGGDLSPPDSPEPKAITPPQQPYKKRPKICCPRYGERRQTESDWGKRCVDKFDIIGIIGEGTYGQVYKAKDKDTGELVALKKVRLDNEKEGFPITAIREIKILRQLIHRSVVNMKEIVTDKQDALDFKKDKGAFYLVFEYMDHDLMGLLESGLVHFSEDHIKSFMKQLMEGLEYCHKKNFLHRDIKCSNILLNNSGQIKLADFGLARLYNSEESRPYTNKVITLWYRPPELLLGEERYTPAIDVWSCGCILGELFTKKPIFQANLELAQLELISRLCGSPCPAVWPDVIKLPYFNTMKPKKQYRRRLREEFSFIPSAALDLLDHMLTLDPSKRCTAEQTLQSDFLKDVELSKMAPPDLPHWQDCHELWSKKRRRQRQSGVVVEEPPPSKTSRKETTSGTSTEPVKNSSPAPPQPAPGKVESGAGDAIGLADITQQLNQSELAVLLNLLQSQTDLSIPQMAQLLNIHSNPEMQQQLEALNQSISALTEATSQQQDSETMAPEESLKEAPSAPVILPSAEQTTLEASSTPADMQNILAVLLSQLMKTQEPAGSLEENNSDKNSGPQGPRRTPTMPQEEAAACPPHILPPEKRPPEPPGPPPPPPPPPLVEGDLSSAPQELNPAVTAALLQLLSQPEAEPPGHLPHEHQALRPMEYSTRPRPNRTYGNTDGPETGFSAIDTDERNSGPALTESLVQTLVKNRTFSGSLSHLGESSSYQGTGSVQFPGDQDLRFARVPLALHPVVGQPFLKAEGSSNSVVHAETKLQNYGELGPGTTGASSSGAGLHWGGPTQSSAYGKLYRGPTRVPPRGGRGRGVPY
# UniProt Q7L3B6, sequence (Q7L3B6 whole entry, looked up): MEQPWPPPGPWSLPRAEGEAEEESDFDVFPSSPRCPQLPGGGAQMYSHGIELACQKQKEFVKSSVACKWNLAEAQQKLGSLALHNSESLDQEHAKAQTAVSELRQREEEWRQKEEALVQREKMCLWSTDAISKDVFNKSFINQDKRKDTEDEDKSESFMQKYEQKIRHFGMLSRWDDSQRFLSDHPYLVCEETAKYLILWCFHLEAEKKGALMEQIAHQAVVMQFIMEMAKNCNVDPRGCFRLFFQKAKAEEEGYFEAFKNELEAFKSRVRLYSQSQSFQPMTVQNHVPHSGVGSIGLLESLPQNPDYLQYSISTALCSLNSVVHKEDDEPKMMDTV
# UniProt P14635, sequence (P14635 whole entry, looked up): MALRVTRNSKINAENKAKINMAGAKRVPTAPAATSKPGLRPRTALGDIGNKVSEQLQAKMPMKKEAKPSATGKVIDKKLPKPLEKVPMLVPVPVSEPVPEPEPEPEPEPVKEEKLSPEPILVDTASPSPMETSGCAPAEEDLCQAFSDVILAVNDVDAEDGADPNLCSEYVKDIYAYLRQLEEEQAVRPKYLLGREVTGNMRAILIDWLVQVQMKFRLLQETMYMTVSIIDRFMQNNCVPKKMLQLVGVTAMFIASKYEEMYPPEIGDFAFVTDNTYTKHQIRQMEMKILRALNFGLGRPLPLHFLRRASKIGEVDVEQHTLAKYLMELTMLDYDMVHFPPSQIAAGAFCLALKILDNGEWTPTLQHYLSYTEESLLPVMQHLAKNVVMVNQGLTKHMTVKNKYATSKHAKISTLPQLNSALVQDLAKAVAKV
# UniProt P51636, sequence (P51636 whole entry, looked up): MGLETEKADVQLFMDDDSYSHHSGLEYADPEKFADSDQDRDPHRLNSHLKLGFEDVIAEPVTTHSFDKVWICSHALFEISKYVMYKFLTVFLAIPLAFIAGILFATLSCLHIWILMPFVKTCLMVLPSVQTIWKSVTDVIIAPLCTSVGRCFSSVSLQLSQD
Target,log2 fold change [1],log2 fold change [2],log2 fold change [3],log2 fold change [4],log2 fold change [5],log2 fold change [6],log2 fold change [7],log2 fold change [8],log2 fold change [9],log2 fold change [10]
CD55 isoform 7 (UniProt P08174),-0.115,0.086,0.001,0.038,-0.144,0.012,0.104,-0.136,0.031,0.005
CHAC2 (UniProt Q8WUX2),-0.007,-0.032,0.066,-0.019,0.026,-0.061,-0.03,0.06,0.029,0.077
CDK12 (UniProt Q9NYV4),-0.019,0.463,-0.072,0.303,0.062,-0.226,0.005,-0.03,0.134,-0.018
COQ9 (UniProt O75208),0.02,-0.113,-0.017,0.166,-0.038,-0.013,0.025,0.045,0.043,-0.041
CETN3 (UniProt O15182),-0.211,-0.026,0.041,0.068,-0.058,0.161,-0.001,0.072,-0.175,0.061
CEPT1 (UniProt Q9Y6K0),0.029,-0.277,-0.095,-0.142,0.009,0.022,-0.025,0.036,0.095,0.011
CNOT7 (UniProt Q9UIV1),-0.032,0.012,0.018,-0.008,-0.011,0.233,0.134,-0.067,-0.036,0.001
COX20 isoform 2 (UniProt Q5RI15),-0.029,-0.011,-0.029,-0.039,-0.025,0.06,-0.01,0.012,-0.014,-0.081
CD151 (UniProt P48509),-0.045,0.108,-0.048,-0.12,0.075,0.111,0.001,-0.024,0.012,0.116
CDCA2 (UniProt Q69YH5),0.278,-0.036,-0.04,0.018,0.585,-0.079,0.109,-0.011,0.204,-0.127
CDC42BPB (UniProt Q9Y5S2),-0.062,0.147,0.089,0.062,-0.1,-0.371,-0.07,0.071,-0.009,0.025
CPSF7 isoform 3 (UniProt Q8N684),0.018,0.018,0.033,-0.003,-0.074,0.065,0.029,-0.016,0.013,0.12
CHCHD2 (UniProt Q9Y6H1),0.101,0.026,-0.024,-0.457 (active),0.053,-0.002,-0.028,-0.155,-0.024,0.031
CPT2 (UniProt P23786),0.114,-0.207,0.798 (active),0.806 (active),-0.067,-0.199,0.343,-0.005,0.058,0.57
CDK5RAP1 (UniProt Q96SZ6),-0.395 (active),-0.049,0.066,-0.076,-0.057,0.131,-0.074,0.055,-0.034,0.075
C9orf72 (UniProt Q96LT7),-0.06,-0.054,-0.115,-0.026,0.062,-0.013,-0.034,-0.062,0.062,-0.015
CASC3 (UniProt O15234),0,0.17,-0.105,0.038,-0.051,0.16,0,-0.105,-0.077,-0.066
CASTOR2 (UniProt A6NHX0),0.04,-0.042,-0.038,0.027,-0.08,0.194,-0.053,0.063,-0.108,-0.042
CCNB1 (UniProt P14635),-0.006,-0.035,-0.009,0.003,-0.061,0.015,-0.009,0.017,-0.044,0.002
CCZ1 (UniProt P86791),0.052,-0.062,0.044,-0.015,-0.072,-0.036,0.013,0.018,-0.005,-0.047
CHCHD1 (UniProt Q96BP2),0.037,-0.017,-0.001,0.082,-0.077,-0.198,-0.042,0.161,-0.055,-0.193
CHEK1 (UniProt O14757),0.005,-0.025,-0.029,-0.041,-0.041,-0.805 (active),-0.06,0.055,-0.007,0.016
CAV2 (UniProt P51636),-0.046,0.131,,0,-0.083,-0.011,0.137,0.026,-0.018,0.031
COPS3 isoform 2 (UniProt Q9UNS2),-0.144,0.157,,0.138,-0.008,0.321,0.005,0.083,-0.211,0.128
CRK (UniProt P46108),0.072,0.008,0.144,0.061,-0.107,0.011,-0.006,0.025,0.012,0.043
CLASP2 (UniProt O75122),0.015,,0.235,0.101,-0.025,0.125,0.071,0.072,0.032,
CDC37L1 (UniProt Q7L3B6),-0.027,0.047,-0.057,-0.031,-0.009,-0.106,0.029,-0.037,0.034,-0.051
CCDC57 (UniProt Q2TAC2),0.006,0.01,-0.081,,0.013,-0.008,0.009,0.063,0.07,
COG2 (UniProt Q14746),-0.006,0.25,-0.048,-0.053,0.58,,-0.187,0.631 (active),,
CFAP36 isoform 2 (UniProt Q96G28),0.12,0.055,0.162,-0.02,-0.049,0.001,,0.019,0.082,0.241
